Data taken from PubChem BioAssay.
For part of these data: Entries with a potency or affinity are not part of this list. The source made the active and inactive calls.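 How the source made its calls, unless noted: active means hit in primary screen, with calcium signal over 5 SD above buffer well mean in both duplicates; inactive means the rest.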

What was measured:
[1] = system: TRPC4 beta (transient receptor potential cation channel C4), mouse; assay: activators of mouse TRPC4 channel, confirmation, cell-based, Fluo4 calcium, HEK293 TRPC4beta/mu-opioid, duplicates, 10 µM (AID 2426;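 active means fluorescence ratio normalized to control raised more than 50% in primary screen plus both repeat runs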;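 on activation: percent rise of integrated ratio over buffer wells lacking compound which define 0%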); settings: Fluo4 calcium fluorescence, at 10 µM; hits give high values
[2] = system: transient receptor potential cation channel C4 beta (TRPC4), mouse; assay: activators of mouse TRPC4 channel, confirmation, cell-based, second round, Fluo4, HEK293 TRPC4beta/mu-opioid, 1 µM (AID 2461;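 active means primary screen active and over 50% activation in each of two duplicate runs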;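 on activation: 0% = wells without test compound as baseline of integrated fluorescence ratio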); settings: Fluo4 calcium fluorescence, at 1 µM; hits give high values
[3] = system: TRPC4 (transient receptor potential cation channel C4 beta), mouse; assay: positive allosteric modulators of mouse TRPC4, confirmation, cell-based, second round, Fluo-4, HEK293 TRPC4beta/mu-opioid, 1 µM (AID 2554;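 active means primary screen hit whose fluorescence ratio, in both repeats, exceeds the weak agonist control mean by 3 SD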); settings: DAMGO EC20, Fluo-4 calcium flux, at 1 µM; hits give high values
[4] = system: TRPC4 beta (transient receptor potential cation channel C4), mouse; assay: positive allosteric modulators of mouse TRPC4, confirmation, cell-based, Fluo-4, HEK293 TRPC4beta/mu-opioid (AID 2555;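 active means primary screen hit whose calcium fluorescence ratio, in both repeats, exceeds the weak agonist control mean by 3 SD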); settings: DAMGO EC20, Fluo-4 calcium flux, at 10 µM; hits give high values
[5] = biological target: Short transient receptor potential channel 4 (Mus musculus) (UniProt Q9QUQ5); assay: inhibitors of mouse TRPC4 channel, confirmation, cell-based, Fluo4, HEK293 TRPC4beta/mu-opioid (AID 2636;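 active means calcium signal cut by more than 3 SD below the full-agonist control yet still positive, in both repeats and the earlier primary screen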); settings: DAMGO, Fluo4 calcium flux, at 10 µM; hits give high values
Sequence of Short transient receptor potential channel 4 (Mus musculus) (Q9QUQ5 whole entry, looked up): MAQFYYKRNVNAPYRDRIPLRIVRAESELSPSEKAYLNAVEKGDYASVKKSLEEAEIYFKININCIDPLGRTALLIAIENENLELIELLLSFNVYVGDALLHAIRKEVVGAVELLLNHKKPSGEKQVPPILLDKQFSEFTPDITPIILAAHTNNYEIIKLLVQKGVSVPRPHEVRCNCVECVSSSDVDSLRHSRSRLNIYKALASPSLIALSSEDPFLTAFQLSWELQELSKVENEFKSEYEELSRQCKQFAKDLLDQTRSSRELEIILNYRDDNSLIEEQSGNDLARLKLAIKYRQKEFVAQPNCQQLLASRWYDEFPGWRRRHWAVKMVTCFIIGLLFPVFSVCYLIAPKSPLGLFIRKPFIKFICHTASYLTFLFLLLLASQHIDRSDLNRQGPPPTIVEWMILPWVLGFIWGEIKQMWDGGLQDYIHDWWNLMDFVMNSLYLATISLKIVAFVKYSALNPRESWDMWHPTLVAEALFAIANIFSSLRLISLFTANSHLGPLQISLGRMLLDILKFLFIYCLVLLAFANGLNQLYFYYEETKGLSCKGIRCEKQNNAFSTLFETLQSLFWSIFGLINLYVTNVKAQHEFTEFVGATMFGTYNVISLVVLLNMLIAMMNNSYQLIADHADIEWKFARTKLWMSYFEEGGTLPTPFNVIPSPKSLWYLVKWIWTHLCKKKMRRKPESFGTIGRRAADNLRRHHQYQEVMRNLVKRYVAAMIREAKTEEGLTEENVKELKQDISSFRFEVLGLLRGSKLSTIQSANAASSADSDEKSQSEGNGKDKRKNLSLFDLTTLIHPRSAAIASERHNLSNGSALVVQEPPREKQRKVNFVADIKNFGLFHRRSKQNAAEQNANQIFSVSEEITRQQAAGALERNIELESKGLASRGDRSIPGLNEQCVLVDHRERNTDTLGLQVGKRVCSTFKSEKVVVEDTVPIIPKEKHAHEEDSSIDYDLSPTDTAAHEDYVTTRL

[6] = biological target: Short transient receptor potential channel 4 (Mus musculus) (UniProt Q9QUQ5); assay: inhibitors of mouse TRPC4 channel, confirmation, cell-based, second round, Fluo4, HEK293 TRPC4beta/mu-opioid, 1 µM (AID 2637;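 active means calcium signal ratio cut to more than 3 SD under the fully stimulated control mean yet still positive, in both repeats and the primary screen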); settings: Fluo4 calcium flux, DAMGO, at 1 µM; hits give high values
[7] = biological target: Short transient receptor potential channel 4 (Mus musculus) (UniProt Q9QUQ5); assay: TRPC4 positive allosteric modulators, dose response, cell-based, HEK293 TRPC4/mu-opioid, Fluo-4 calcium, EC20 DAMGO (AID 434941;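 active means earlier screen potentiator hit that boosts the TRPC4 ion channel at some dose, with a dose response; inactive means no potentiation, no dose response, or not a prior hit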;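 further: calcium entry triggered by an EC20 dose of DAMGO at the co-expressed mu-opioid receptor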)
[8] = biological target: Short transient receptor potential channel 4 (Mus musculus) (UniProt Q9QUQ5); assay: mouse TRPC4 channel inhibitors, dose response, cell-based, HEK293 TRPC4/mu-opioid, Fluo-4 calcium (AID 434942;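 active means primary screen inhibitor hit that blocks the TRPC4 channel at some tested dose, yielding a dose curve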)
[9] = biological target: Short transient receptor potential channel 6 (Mus musculus) (UniProt Q61143); assay: inhibition of mouse TRPC6 channel, confirmation, selectivity assay for TRPC4 inhibitor project, cell-based, HEK293, membrane potential dye, duplicate (AID 434948;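 active means active in primary screen and both duplicates, each dropping signal beyond three positive-control SD with fluorescence still positive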); settings: HEK293 TRPC6, membrane potential dye fluorescence, at 10 µM, stimulated with maximal-effect acetylcholine; hits give high values
Sequence of Short transient receptor potential channel 6 (Mus musculus) (Q61143 whole entry, looked up): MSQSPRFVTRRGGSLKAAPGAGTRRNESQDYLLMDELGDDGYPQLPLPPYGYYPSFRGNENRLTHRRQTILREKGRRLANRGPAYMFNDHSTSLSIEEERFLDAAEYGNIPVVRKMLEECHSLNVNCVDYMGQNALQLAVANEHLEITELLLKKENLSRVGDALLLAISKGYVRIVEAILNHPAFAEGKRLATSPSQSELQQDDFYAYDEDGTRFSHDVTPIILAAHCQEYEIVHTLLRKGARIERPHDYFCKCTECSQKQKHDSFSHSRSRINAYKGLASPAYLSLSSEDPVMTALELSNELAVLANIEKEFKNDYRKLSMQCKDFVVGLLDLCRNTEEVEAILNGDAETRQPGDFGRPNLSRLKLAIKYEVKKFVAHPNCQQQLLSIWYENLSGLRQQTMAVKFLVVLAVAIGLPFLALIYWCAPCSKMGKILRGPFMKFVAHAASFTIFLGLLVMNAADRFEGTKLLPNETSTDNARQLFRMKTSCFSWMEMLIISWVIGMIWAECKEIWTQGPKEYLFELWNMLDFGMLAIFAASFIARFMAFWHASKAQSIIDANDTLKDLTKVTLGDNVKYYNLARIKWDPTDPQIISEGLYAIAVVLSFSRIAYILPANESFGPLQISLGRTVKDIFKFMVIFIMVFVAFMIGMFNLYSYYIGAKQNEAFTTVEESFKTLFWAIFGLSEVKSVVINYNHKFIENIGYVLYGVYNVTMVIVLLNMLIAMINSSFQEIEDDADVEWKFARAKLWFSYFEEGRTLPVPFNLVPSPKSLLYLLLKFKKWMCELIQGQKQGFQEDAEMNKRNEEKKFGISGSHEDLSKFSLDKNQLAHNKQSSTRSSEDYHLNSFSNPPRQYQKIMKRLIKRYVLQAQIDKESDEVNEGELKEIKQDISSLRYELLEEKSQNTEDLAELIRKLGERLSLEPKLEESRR

[10] = biological target: Short transient receptor potential channel 6 (Mus musculus) (UniProt Q61143); assay: activation of mouse TRPC6 channel, confirmation, selectivity assay for TRPC4 activator project, cell-based, HEK293, membrane potential dye, duplicate (AID 434950;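 active means membrane potential signal rise above negative control mean plus 3 SD in both duplicates, also active in the earlier TRPC4 screen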;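 on activation: 0% = buffer only wells and 100% = acetylcholine maximal-effect wells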); settings: HEK293 TRPC6, membrane potential fluorescence, at 10 µM; hits give high values
[11] = biological target: Short transient receptor potential channel 6 (Mus musculus) (UniProt Q61143); assay: TRPC6 potentiation by TRPC4 potentiator hits, confirmation, selectivity assay for TRPC4 potentiator project, HEK293 cells, membrane potential dye, duplicate (AID 434952;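 active means compound raising the membrane signal above positive-control mean plus 3 SD in both repeats, and a primary screen hit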); settings: HEK293 TRPC6, membrane potential dye fluorescence, at 10 µM, maximal acetylcholine added after compound; hits give high values
[12] = biological target: Short transient receptor potential channel 4 (Mus musculus) (UniProt Q9QUQ5); assay: calcium flux activators in TRPC4/5HT1a cells, counter-screen for TRPC4 activator project, cell-based, second counter screen, HEK293 TRPC4/5HT1a, Fluo-4 (AID 434977;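 active means calcium signal rise above buffer-control mean plus 5 SD in both duplicates, and also a hit in the primary screen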;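 on activation: plate controls were assay buffer for no effect and maximal serotonin response for full effect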); settings: Fluo-4 calcium flux, at 10 µM; hits give high values
[13] = calcium flux inhibitors in TRPC4/5HT1a cells, confirmation, counter-screen for TRPC4 inhibitor project, cell-based, second counter screen, HEK293 TRPC4/5HT1a, Fluo-4 (AID 434978;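 active means primary screen active whose calcium signal fell more than 3 SD beyond the full-serotonin control mean in both duplicate plates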;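 further: serotonin given first at submaximal then at maximal dose after compound preincubation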); settings: Fluo-4 calcium flux, at 10 µM, serotonin added to trigger calcium flux; hits give high values
[14] = system: TRPC4 (mouse), co-expressed with 5HT1a in HEK293; assay: calcium flux potentiators in TRPC4/5HT1a cells, confirmation, counter-screen for TRPC4 potentiator project, cell-based, second counter screen, HEK293 TRPC4/5HT1a, Fluo-4 (AID 434979;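 active means signal rise over 3 SD above mean of control wells given weak agonist, in both repeats and first screen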); settings: Fluo-4 calcium flux, at 10 µM, serotonin added at its EC20 dose; hits give high values
[15] = calcium flux activation in mu-opioid HEK293 cells, confirmation, counter-screen for TRPC4 activator project, cell-based, HEK293 mu-opioid receptor line (AID 449723); settings: Fluo-4 calcium fluorescence, at 10 µM; hits give high values;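 further: counter screen cells carry the mu-opioid receptor alone and lack TRPC4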
[16] = calcium flux enhancement in mu-opioid HEK293 cells, confirmation, counter-screen for TRPC4 allosteric potentiator project, cell-based, HEK293 mu-opioid receptor line (AID 449724;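 active means calcium signal rise more than 3 SD above the low-dose agonist control mean, in both duplicate plates and the primary screen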); settings: Fluo-4 calcium flux, at 10 µM, compound added before EC20 DAMGO stimulus; hits give high values

CN(C)c1ccc(/C=C/C(=O)c2c(O)c3ccccc3oc2=O)cc1
inactive: outcome [2] | outcome [3] | outcome [4] | outcome [5] | outcome [6] | outcome [7] | outcome [8] | outcome [9] | outcome [11] | outcome [13] | outcome [14] | outcome [16]
active: activation [1] 221% | activation [10] 934% | activation [12] 113% | activation [15] 121%

CCC(=O)N1CCc2cc(Br)cc(S(=O)(=O)NCCCN(CC)Cc3ccccc3)c21
inactive: outcome [3] | outcome [4] | outcome [5] | outcome [6] | outcome [7] | outcome [8] | outcome [9] | outcome [10] | outcome [11] | outcome [13] | outcome [14] | outcome [15] | outcome [16]
active: activation [1] 126% | activation [2] 153% | activation [12] 55.5%

CCn1c(N2CCN(CC(=O)Nc3cccc(C)c3C)CC2)nc2ccccc21
inactive: outcome [3] | outcome [4] | outcome [5] | outcome [6] | outcome [7] | outcome [8] | outcome [9] | outcome [11] | outcome [13] | outcome [14] | outcome [15] | outcome [16]
active: activation [1] 120% | activation [2] 57% | activation [10] 56.5% | activation [12] 23.9%

COc1ccc(C(CNCC(O)COc2c(C)ccc(C)c2C)N(C)C)cc1 (stereo not given)
inactive: outcome [1] | outcome [2] | outcome [3] | outcome [4] | outcome [5] | outcome [6] | outcome [7] | outcome [8] | outcome [9] | outcome [11] | outcome [12] | outcome [13] | outcome [14] | outcome [15] | outcome [16]
active: activation [10] 79%

CCCc1c(O)nc(SCCN(CC)CC)[nH]c1=O
active: activation [1] 179% | activation [2] 82% | activation [12] 51.5%
inactive: outcome [3] | outcome [4] | outcome [5] | outcome [6] | outcome [7] | outcome [8] | outcome [9] | outcome [10] | outcome [11] | outcome [13] | outcome [14] | outcome [15] | outcome [16]

COc1ccc(CNCc2cn(-c3cccc(F)c3)nc2-c2ccc(C)o2)cc1
active: activation [1] 156% | activation [15] 12.4%
inactive: outcome [2] | outcome [3] | outcome [4] | outcome [5] | outcome [6] | outcome [7] | outcome [8] | outcome [9] | outcome [10] | outcome [11] | outcome [12] | outcome [13] | outcome [14] | outcome [16]

C=CCn1c(/N=C/c2ccc(N(C)C)cc2)nc2ccccc21
active: activation [1] 148% | potentiation [4] 24% | activation [10] 159% | activation [12] 44.6% | potentiation [14] 10.4% | activation [15] 103% | activation [16] 1320%
inactive: outcome [2] | outcome [3] | outcome [5] | outcome [6] | outcome [7] | outcome [8] | outcome [9] | outcome [11] | outcome [13]

COc1ccc2c(Cl)c(-c3nnc(SCC(=O)c4ccccc4)n3C)sc2c1
active: activation [10] 35.5%
inactive: outcome [1] | outcome [2] | outcome [3] | outcome [4] | outcome [5] | outcome [6] | outcome [7] | outcome [8] | outcome [9] | outcome [11] | outcome [12] | outcome [13] | outcome [14] | outcome [15] | outcome [16]

CCn1c(N2CCN(C(=S)NCC(C)C)CC2)nc2ccccc21
active: activation [1] 98% | activation [10] 39.5% | activation [12] 27.9%
inactive: outcome [2] | outcome [3] | outcome [4] | outcome [5] | outcome [6] | outcome [7] | outcome [8] | outcome [9] | outcome [11] | outcome [13] | outcome [14] | outcome [15] | outcome [16]

CN1C(CC(=O)Nc2ccc(Br)cc2)c2ccccc2CC1(C)C (stereo not given)
inactive: outcome [2] | outcome [3] | outcome [4] | outcome [5] | outcome [6] | outcome [7] | outcome [8] | outcome [9] | outcome [11] | outcome [13] | outcome [14] | outcome [15] | outcome [16]
active: activation [1] 97% | activation [10] 28.5% | activation [12] 7.45%

CC1(C(=O)NC(=S)NNC(=O)c2ccncc2)CCCCC1
active: activation [1] 197% | activation [12] 101%
inactive: outcome [2] | outcome [3] | outcome [4] | outcome [5] | outcome [6] | outcome [7] | outcome [8] | outcome [9] | outcome [10] | outcome [11] | outcome [13] | outcome [14] | outcome [15] | outcome [16]

CSc1ccc(C(=O)NCC(c2ccco2)N(C)C)cc1[N+](=O)[O-] (stereo not given)
inactive: outcome [3] | outcome [4] | outcome [5] | outcome [6] | outcome [7] | outcome [8] | outcome [9] | outcome [10] | outcome [11] | outcome [13] | outcome [14] | outcome [15] | outcome [16]
active: activation [1] 341% | activation [2] 228% | activation [12] 45.6%

CCN(Cc1ccccc1)S(=O)(=O)c1ccc(C(=O)N(CCCN(C)C)c2nc3c(F)cccc3s2)cc1
active: activation [1] 76%
inactive: outcome [2] | outcome [3] | outcome [4] | outcome [5] | outcome [6] | outcome [7] | outcome [8] | outcome [9] | outcome [10] | outcome [11] | outcome [12] | outcome [13] | outcome [14] | outcome [15] | outcome [16]

Clc1ccc2nc(N3CCNCC3)nc(-c3ccccc3)c2c1
active: activation [1] 74% | activation [12] 26.8% | activation [15] 12.1%
inactive: outcome [2] | outcome [3] | outcome [4] | outcome [5] | outcome [6] | outcome [7] | outcome [8] | outcome [9] | outcome [10] | outcome [11] | outcome [13] | outcome [14] | outcome [16]

O=C(NC(=S)NNC(=O)c1ccccc1[N+](=O)[O-])c1ccc(Br)cc1
inactive: outcome [2] | outcome [3] | outcome [4] | outcome [5] | outcome [6] | outcome [7] | outcome [8] | outcome [9] | outcome [11] | outcome [12] | outcome [13] | outcome [14] | outcome [16]
active: activation [1] 141% | activation [10] 29% | activation [15] 15.6%
